The source of these data is PubChem BioAssay (EPA / NIEHS).

Records with an inconclusive call do not appear. The source made the active and inactive calls. How the source made its calls, unless noted: active means hit-call score of the fitted dose curve at least 0.9, where 1 is the maximum; inconclusive means response in the unintended direction; inactive means score below 0.9.

For assay [1], the target named is Estrogen receptor beta (Homo sapiens) (UniProt Q92731). The experiment in a line: OT_ER_ERbERb_1440: Odyssey Thera (OT) 24-hour HEK293T Protein-Complementation Assay for Estrogen Receptor-beta/-beta Homodimer (AID 2283380).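 Further: scored as signal increase over DMSO baseline for both agonists and antagonists.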 Summed up: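 HEK293T cells stably expressing ER beta LBD (aa 310-547) homodimer fragment-complementation reporter, dosed 24 h. Cells formaldehyde-fixed, Draq5-stained; gain in nuclear (agonist) or nuclear plus cytoplasmic (antagonist) fluorescence versus DMSO read by laser scanning cytometry.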
Sequence of Estrogen receptor beta (Homo sapiens) (Q92731 whole entry, looked up, the tested form may be a part): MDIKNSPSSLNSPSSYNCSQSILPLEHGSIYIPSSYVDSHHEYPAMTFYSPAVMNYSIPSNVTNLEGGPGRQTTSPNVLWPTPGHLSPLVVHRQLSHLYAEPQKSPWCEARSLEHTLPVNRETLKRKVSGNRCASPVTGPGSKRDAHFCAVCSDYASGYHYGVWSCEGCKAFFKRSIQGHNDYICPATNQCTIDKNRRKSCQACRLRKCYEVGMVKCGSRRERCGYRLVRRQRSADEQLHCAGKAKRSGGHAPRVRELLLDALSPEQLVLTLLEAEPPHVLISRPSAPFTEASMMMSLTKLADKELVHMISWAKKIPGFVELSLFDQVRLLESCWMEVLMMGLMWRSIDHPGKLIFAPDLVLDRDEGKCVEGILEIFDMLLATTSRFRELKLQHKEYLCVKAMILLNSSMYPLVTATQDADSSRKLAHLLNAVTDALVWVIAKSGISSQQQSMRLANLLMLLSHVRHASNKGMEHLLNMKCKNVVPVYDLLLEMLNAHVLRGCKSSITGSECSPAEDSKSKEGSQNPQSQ

Assay [2] deals with Estrogen receptor (Homo sapiens) (UniProt P03372). The experiment in a line: OT_ERa_GFPERaERE_0480: Odyssey Thera (OT) 8-hour HeLa Transcription Induction Assay for Estrogen Receptor (AID 2283381; active means hit-call score of the fitted dose curve at least 0.9, where 1 is the maximum; inactive means score below 0.9). Summed up:
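Human cervical HeLa cells were treated for 8 hours, after which ERE-driven GFP induction was measured by fluorescence microscopy; increases over DMSO baseline defined activity.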

Assay [3] has the same target. The experiment in a line: OT_ERa_GFPERaERE_0120: Odyssey Thera (OT) 2-hour HeLa Transcription Induction Assay for Estrogen Receptor (AID 2283382). The method, boiled down: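 Cells (human cervical HeLa) receive compound, incubate 2 hours, then are imaged for fluorescent reporter induction. Images are quantified by high content analysis, and activity is fitted as gain of signal against DMSO.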

The target of assay [4] is Retinoic acid receptor RXR-alpha (Homo sapiens) (UniProt P19793). The experiment in a line: OT_NURR1_NURR1RXRa_0480: Odyssey Thera (OT) 8-hour HEK293T Protein Complementation Assay for Nurr1/retinoid X receptor (RXR) (AID 2283385). The method, boiled down: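 Interaction of bait and prey reconstitutes a functional reporter, whose fluorescence was measured in HEK293T cells dosed with compound for 8 hours. Signal gain relative to DMSO defined the single endpoint.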
Sequence of Retinoic acid receptor RXR-alpha (Homo sapiens) (P19793 whole entry, looked up): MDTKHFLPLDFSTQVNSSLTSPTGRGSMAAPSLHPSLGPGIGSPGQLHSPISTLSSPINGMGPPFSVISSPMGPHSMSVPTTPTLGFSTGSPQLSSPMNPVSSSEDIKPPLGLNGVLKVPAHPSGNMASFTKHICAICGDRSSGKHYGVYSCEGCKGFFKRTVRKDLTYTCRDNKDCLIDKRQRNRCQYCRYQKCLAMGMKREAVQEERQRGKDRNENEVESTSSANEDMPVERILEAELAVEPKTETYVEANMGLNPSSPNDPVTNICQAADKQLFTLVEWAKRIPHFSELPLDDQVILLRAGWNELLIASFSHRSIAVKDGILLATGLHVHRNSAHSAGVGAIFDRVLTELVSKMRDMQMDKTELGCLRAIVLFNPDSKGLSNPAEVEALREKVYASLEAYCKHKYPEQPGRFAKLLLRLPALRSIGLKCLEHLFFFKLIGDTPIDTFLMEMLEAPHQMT

Assay [5] shares this target. The experiment in a line: OT_NURR1_NURR1RXRa_1440: Odyssey Thera (OT) 24-hour HEK293T Protein Complementation Assay for Nurr1/retinoid X receptor (RXR) (AID 2283386). The method, boiled down: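 Steps: fragment-tagged Nurr1 and RXRα expressed in HEK293T; compounds added; after 24 h, complemented reporter quantified by fluorescence intensity; signal increase over DMSO fitted as the single endpoint.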

The target in assay [6] is Peroxisome proliferator-activated receptor gamma (Homo sapiens) (UniProt P37231). Description: OT_PPARg_PPARgSRC1_0480: Odyssey Thera (OT) 8-hour Protein-Complementation Assay for Peroxisome Proliferator-activated Receptor Gamma / SRC-1 Co-activator (AID 2283387).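 Further: nuclear to cytoplasmic split Venus YFP fluorescence ratio reporting PPARg SRC-1 interaction.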 Summed up: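 Read-out: 488 nm N/C fluorescence ratio from complemented Venus YFP fragments, ≥350 cells per image, gain-of-signal fitted against DMSO baseline. Fusions of PPARg/SRC-1 with IFP1/IFP2 expressed transiently in HEK293T; compounds applied 8 h.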
Sequence of Peroxisome proliferator-activated receptor gamma (Homo sapiens) (P37231 whole entry, looked up, the tested form may be a part): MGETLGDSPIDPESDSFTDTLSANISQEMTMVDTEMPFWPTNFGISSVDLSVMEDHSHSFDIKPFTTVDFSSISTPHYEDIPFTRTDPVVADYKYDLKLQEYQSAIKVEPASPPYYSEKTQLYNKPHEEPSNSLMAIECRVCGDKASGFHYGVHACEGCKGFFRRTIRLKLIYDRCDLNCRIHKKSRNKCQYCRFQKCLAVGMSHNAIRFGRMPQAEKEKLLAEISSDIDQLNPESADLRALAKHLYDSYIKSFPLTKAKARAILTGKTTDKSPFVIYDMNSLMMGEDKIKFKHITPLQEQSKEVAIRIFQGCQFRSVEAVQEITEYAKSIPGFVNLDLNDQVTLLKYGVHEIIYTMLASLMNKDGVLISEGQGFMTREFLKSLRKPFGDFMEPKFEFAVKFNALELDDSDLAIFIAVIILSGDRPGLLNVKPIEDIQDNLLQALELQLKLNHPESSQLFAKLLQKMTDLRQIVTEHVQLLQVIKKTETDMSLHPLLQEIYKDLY

The target is the same in assay [7]. The experiment in a line: OT_PPARg_PPARgSRC1_1440: Odyssey Thera (OT) 24-hour Protein-Complementation Assay for Peroxisome Proliferator-activated Receptor Gamma/ SRC-1 Co-activator (AID 2283388).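 Further: nuclear to cytoplasmic ratio of reconstituted Venus YFP fluorescence in fixed imaged cells.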 Summed up: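 Cells carrying the PPARg/SRC-1 fragment-complementation reporter receive compound for 24 hours, are fixed and counterstained with Draq5, then imaged. Increased nuclear relative to cytoplasmic YFP fluorescence above DMSO baseline indicates binding activity.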

Assay [8] in a line: ATG_XTT_Cytotoxicity: Cytotoxicity Assessment in the Attagene TRANS-FACTORIAL HepG2 Assay (AID 2283584). The method, boiled down:
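24 h chemical exposure of reporter-transfected HepG2; XTT signal loss vs DMSO indicates cytotoxicity.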

The nature of assay [9]: CEETOX_H295R_11DCORT: CeeTox H295R High-throughput Steroidogenesis Assay for 11-Deoxycortisol (11DCORT) (AID 2283432; active means hit-call score of the fitted dose curve at least 0.9, where 1 is the maximum; inactive means score below 0.9). The following applies: actives raise or lower the signal. Summed up: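 H295R cells; 10 uM forskolin prestim 48 h; compound in 0.1% DMSO 48 h; media extracted with MTBE; 11-deoxycortisol by LC-MS/MS, 7-point standard curve; gain/loss vs DMSO baseline; viability by MTT in same wells.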

A short description of assay [10]: CEETOX_H295R_OHPREG: CeeTox H295R High-throughput Steroidogenesis Assay for OH-Pregnenolone (OHPREG) (AID 2283434; active means hit-call score of the fitted dose curve at least 0.9, where 1 is the maximum; inactive means score below 0.9). The conditions noted are these: actives raise or lower the signal. Summed up:
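H295R, 10 uM forskolin pre-stim 48 h; test chemical 48 h, 0.1% DMSO final. MTBE extraction, reverse-phase C18 HPLC-ESI+ MS/MS of medium. Gain/loss vs DMSO; viability by MTT in same wells.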

Assay [11] in a line: CEETOX_H295R_OHPROG: CeeTox H295R High-throughput Steroidogenesis Assay for OH-Progesterone (OHPROG) (AID 2283435; active means hit-call score of the fitted dose curve at least 0.9, where 1 is the maximum; inactive means score below 0.9;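 further: human adrenal H295R cells primed 48 h with 10 µM forskolin; 17alpha-hydroxyprogesterone secreted into medium measured by HPLC-MS/MS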). The conditions noted are these: actives raise or lower the signal. The method, boiled down:
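Steps: seed H295R cells and adhere overnight; stimulate with 10 uM forskolin for 48 h; replace with chemical-containing medium (0.1% DMSO) for 48 h; extract medium with MTBE; quantify 17alpha-hydroxyprogesterone by reverse-phase C18 HPLC-MS/MS against a 7-point curve.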

Assay [12] can be described thus: CEETOX_H295R_CORTIC: CeeTox H295R High-throughput Steroidogenesis Assay for Corticosterone (CORTIC) (AID 2283437; active means hit-call score of the fitted dose curve at least 0.9, where 1 is the maximum; inactive means score below 0.9;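 further: human H295R adrenal cells prestimulated with forskolin before chemical exposure; corticosterone secreted into medium quantified by mass spectrometry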). The conditions noted are these: actives raise or lower the signal. Summed up:
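48 h forskolin (10 uM) prestim, then 48 h chemical exposure, final DMSO 0.1%. Readout: corticosterone in medium by LC-MS/MS after MTBE extraction. Gain/loss fit vs DMSO; MTT viability in same wells.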

Assay [13] can be described thus: CEETOX_H295R_CORTISOL: CeeTox H295R High-throughput Steroidogenesis Assay for Cortisol (AID 2283438; active means hit-call score of the fitted dose curve at least 0.9, where 1 is the maximum; inactive means score below 0.9). The conditions noted are these: actives raise or lower the signal. The method, boiled down:
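Cortisol synthesis by H295R cells is measured 48 h after chemical dosing, following a 48 h stimulation with 10 uM forskolin. Hormone is extracted and quantified by HPLC-MS/MS, and activity is fitted bidirectionally against the DMSO control.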

Assay [14] is described as follows: CEETOX_H295R_DOC: CeeTox H295R High-throughput Steroidogenesis Assay for DOC (AID 2283439; active means hit-call score of the fitted dose curve at least 0.9, where 1 is the maximum; inactive means score below 0.9). The following applies: actives raise or lower the signal. The method, boiled down: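 Steps: seed H295R, adhere overnight; 10 uM forskolin 48 h; replace with chemical medium (0.1% DMSO) 48 h; collect medium, MTBE extraction, HPLC-MS/MS for DOC. Viability then checked by MTT; cytotoxic chemicals diluted until viability ≥70%.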

Assay [15] can be described thus: CEETOX_H295R_ESTRADIOL: CeeTox H295R High-throughput Steroidogenesis Assay for Estradiol (AID 2283440; active means hit-call score of the fitted dose curve at least 0.9, where 1 is the maximum; inactive means score below 0.9;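 further: estradiol secreted into medium quantified by LC-MS/MS after dansyl derivatisation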). The conditions noted are these: actives raise or lower the signal. The method, boiled down:
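Readout is estradiol in conditioned medium, quantified by reverse-phase HPLC-MS/MS against a 7-point standard curve. Cells: H295R, forskolin-stimulated, then dosed 48 h in 0.1% DMSO; activity fitted in both directions relative to DMSO.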

The nature of assay [16]: CEETOX_H295R_ESTRONE: CeeTox H295R High-throughput Steroidogenesis Assay for Estrone (AID 2283441; active means hit-call score of the fitted dose curve at least 0.9, where 1 is the maximum; inactive means score below 0.9). The conditions noted are these: actives raise or lower the signal. Summed up:
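Estrone secreted into medium quantified by LC-MS/MS after dansyl chloride derivatization, following 48 h chemical exposure (0.1% DMSO final) of forskolin-prestimulated (10 uM, 48 h) H295R cells; gain or loss fitted against DMSO; MTT viability in same wells.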

A short description of assay [17]: CEETOX_H295R_PROG: CeeTox H295R High-throughput Steroidogenesis Assay for Progesterone (PROG) (AID 2283442; active means hit-call score of the fitted dose curve at least 0.9, where 1 is the maximum; inactive means score below 0.9;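 further: human H295R adrenal cells primed with 10 µM forskolin before dosing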). The conditions noted are these: actives raise or lower the signal. Summed up: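 Measured analyte is progesterone secreted by H295R cells at 48 h of chemical treatment, following 10 uM forskolin priming. Quantitation used HPLC-MS/MS against a 7-point standard curve; cytotoxicity was checked by MTT absorbance.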

Assay [18] has as its target Agonist Androgen Response Element (ARE), AR (gene 367) (UniProt P10275). The experiment in a line: OT_AR_ARELUC_AG_1440: Odyssey Thera (OT) 24-hour CHO-K1 Luciferase Assay for Agonist Androgen Response Element (ARE) (AID 2283379). The method, boiled down: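 Gain-of-signal reporter endpoint: cells (CHO-K1, hamster) are treated 24 h, luciferin/ATP reagent added, and luminescence compared with DMSO baseline.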

Sequence of Estrogen receptor (Homo sapiens) (P03372 whole entry, looked up): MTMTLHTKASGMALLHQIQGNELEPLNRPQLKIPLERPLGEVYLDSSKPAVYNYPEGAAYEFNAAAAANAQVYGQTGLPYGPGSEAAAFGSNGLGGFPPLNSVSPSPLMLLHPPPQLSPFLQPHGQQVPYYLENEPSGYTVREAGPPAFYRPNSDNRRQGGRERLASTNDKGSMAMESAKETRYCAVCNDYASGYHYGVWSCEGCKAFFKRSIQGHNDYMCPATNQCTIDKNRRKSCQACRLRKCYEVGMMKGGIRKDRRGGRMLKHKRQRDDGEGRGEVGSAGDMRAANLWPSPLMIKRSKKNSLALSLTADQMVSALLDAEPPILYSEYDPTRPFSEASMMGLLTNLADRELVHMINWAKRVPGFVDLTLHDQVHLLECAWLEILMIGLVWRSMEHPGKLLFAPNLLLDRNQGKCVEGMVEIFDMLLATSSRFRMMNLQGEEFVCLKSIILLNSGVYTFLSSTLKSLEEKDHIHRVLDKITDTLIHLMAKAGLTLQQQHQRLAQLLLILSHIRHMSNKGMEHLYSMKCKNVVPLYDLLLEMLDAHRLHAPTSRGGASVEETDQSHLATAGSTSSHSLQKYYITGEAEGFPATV
Sequence of Agonist Androgen Response Element (ARE), AR (gene 367) (P10275 whole entry, looked up): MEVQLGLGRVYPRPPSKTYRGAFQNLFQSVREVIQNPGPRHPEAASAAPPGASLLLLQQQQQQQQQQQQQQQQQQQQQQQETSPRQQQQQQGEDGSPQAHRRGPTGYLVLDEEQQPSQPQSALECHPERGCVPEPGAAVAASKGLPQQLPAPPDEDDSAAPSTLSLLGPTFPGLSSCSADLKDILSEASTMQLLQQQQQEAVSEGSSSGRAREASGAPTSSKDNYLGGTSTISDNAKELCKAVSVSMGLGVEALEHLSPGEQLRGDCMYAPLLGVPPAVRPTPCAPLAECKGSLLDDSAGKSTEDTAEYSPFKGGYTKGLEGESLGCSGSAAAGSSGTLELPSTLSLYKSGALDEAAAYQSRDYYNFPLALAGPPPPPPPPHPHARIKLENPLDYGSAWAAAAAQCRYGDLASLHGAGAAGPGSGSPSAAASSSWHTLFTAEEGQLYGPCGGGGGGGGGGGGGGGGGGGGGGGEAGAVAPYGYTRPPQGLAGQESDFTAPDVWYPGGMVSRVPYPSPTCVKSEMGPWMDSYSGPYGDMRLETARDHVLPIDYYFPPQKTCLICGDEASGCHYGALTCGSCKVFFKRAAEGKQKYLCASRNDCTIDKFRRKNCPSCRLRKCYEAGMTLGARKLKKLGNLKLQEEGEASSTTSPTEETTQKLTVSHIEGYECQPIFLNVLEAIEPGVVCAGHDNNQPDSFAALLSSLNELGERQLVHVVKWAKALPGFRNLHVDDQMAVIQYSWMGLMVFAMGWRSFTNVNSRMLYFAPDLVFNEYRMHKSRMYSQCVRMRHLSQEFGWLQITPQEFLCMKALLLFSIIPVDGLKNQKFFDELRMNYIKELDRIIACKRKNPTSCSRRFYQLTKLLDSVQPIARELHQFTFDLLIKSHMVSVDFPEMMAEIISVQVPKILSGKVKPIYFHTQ

Take `NC(=O)c1ccccc1O`: the outcome in assay [1], in assay [2], in assay [3], in [4], in [5] and in assay [6] was inactive. Besides, the compound was called inactive in assay [7] and in assay [8].
Take `O=C(C=Cc1ccccc1)OCc1ccccc1`: the compound was called inactive in assay [1], in assay [2], in [3], in assay [4], in [6] and in assay [7]. The result in [9], in assay [13], in assay [14], in assay [15], in assay [16] and in assay [8] was inactive. Also, the AC50 in [10] was 50 µM (active); in assay [11], 50 µM (active); in [12], 36.2 µM (active); in [17], 14.6 µM (active).
`CCO[Si](C)(OCC)OCC`: the compound was called inactive in assay [1], in [2], in assay [3], in assay [5] and in assay [8].
`O=C(O)CCCC[C@@H]1SC[C@@H]2NC(=O)N[C@@H]21`: the call in assay [1], in assay [2], in [3], in assay [4], in assay [5] and in assay [6] was inactive. The call in assay [7] and in [8] was inactive.
For the compound `CCCc1ccc(OC)cc1`, the result in assay [18], in assay [1], in [2], in assay [3], in assay [6] and in assay [7] was inactive. In addition, in [8], the compound was called inactive.
With `CCCCC/C=C\C/C=C\CCCCCCCC(=O)OC`, the result in assay [1], in [2], in assay [3], in [6] and in assay [7] was inactive. Moreover, the values for the AC50 in assay [4] and in assay [5] were 12 µM (active) and 50 µM (active), respectively.
As for `O=C(C(Cl)Cl)N1CCOC12CCCCC2`, the result in assay [1], in assay [2], in assay [3], in assay [4], in assay [5] and in [6] was inactive. The compound was classed as inactive in [7] and in assay [8].
For `O=S1(=O)OC(c2ccc(O)cc2)(c2ccc(O)cc2)c2ccccc21`, the outcome in assay [1], in assay [3], in [5], in [6] and in [7] was inactive. For the same compound, the AC50 in assay [2] is 73 µM (active).
Regarding `CC(C)(C)c1ccc(-c2ccc(C(C)(C)C)cc2)cc1`, the result in [18], in assay [1], in assay [2], in assay [3], in assay [6] and in assay [7] was inactive. Also, the AC50 in assay [4] is 85.6 µM (active); in assay [5], 78.3 µM (active).
As for `O=C1CCCC1`, the compound was called inactive in [1], in assay [3], in assay [5], in [6], in [7] and in [8]. The half-maximal activity concentration (AC50) in assay [2] is 48.4 µM (active).
Take `Cc1ccc(N/N=c2\c(=O)cc/c(=N/Nc3ccc(S(=O)(=O)O)cc3)c2=O)c(C)c1`: the call in assay [1], in assay [2], in [3], in assay [6] and in assay [7] was inactive.
For the compound `CCCCCCCOC(=O)CCC`, the compound was called inactive in [1], in [2], in [3], in assay [4], in assay [5] and in [6]. In addition, the compound was called inactive in [7] and in [8].
With `CC(C)(C)c1ccc(OC(=O)c2ccccc2O)cc1`, the AC50 was 32 µM (active) in assay [1], 50 µM (active) in assay [4] and 89 µM (active) in assay [5]. For the same compound, the compound was called inactive in [2], in assay [3], in [6], in [7] and in assay [8].
Take `CC(C)(C)c1ccc(N)cc1`: the call in [1], in assay [2], in [3], in assay [4], in assay [5] and in assay [6] was inactive. In addition, the result in assay [7] and in assay [8] was inactive.
Regarding `CC1=CC[C@H]2C[C@@H]1C2(C)C`, the call in [1], in assay [5], in assay [6] and in [7] was inactive. In addition, the AC50 in assay [2] is 93.4 µM (active); in [3] it was 93.6 µM (active).
